From PubChem BioAssay AID608 (Sanford-Burnham Center for Chemical Genomics, 2007) come the findings set out here.

Structures are written as SMILES. Out of some 3,800 compounds screened, about 50 (1%) were called active. The rule behind the calls is not given here. This is one part of the list. Results with a measured potency or affinity are listed apart.

The target in this experiment is Peptidyl-prolyl cis-trans isomerase FKBP1A (Homo sapiens) (UniProt P62942). In words: small-molecule binding to FKBP12 – biophysical, NMR detection (AID 608). Particulars: purified FKBP12.
Sequence of Peptidyl-prolyl cis-trans isomerase FKBP1A (Homo sapiens) (P62942 whole entry, looked up): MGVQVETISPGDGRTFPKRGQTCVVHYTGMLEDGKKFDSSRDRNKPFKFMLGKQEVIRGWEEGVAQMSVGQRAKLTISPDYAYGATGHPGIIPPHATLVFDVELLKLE
`O=C(Nc1ccc(OCC(=O)N2CCOCC2)cc1)c1cccnc1`: the result was inactive.
